In PubChem BioAssay (NCI):
Values joined by “and” are separate entries in the source; they are usually repeats but may differ in a detail not shown here. Equal entries are not always repeated. About 79,000 compounds went through this panel and 15% of them were active in at least one assay; those are over-represented in the sample as a whole. A structure can be active in one record and inactive in another. Active and inactive are the calls of the source. No stated cut-off is given here; in the data, active means growth inhibition above about 70%; inactive means the rest.

Columns and labels:
[1] = NCI Yeast Anticancer Drug Screen. Data for the rad50 strain (AID 155);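 further: 0% = growth of vehicle-only cultures of the same strain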; conditions: S. cerevisiae rad50 strain growth inhibition, stronger effect = higher value
In short: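 Relative growth inhibition (compound vs vehicle) was measured in yeast with a defined repair-gene alteration.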

[2] = NCI Yeast Anticancer Drug Screen. Data for the mec2-1 strain (AID 157); conditions: S. cerevisiae mec2-1 strain, stronger effect = higher value
In short: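 Readout is yeast growth inhibition, normalised to vehicle-treated controls, in the mec2-1 strain exposed to compound.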

[3] = NCI Yeast Anticancer Drug Screen. Data for the sgs1 mgt1 strain (AID 161);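 further: 0% = growth of cultures given vehicle only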; conditions: S. cerevisiae sgs1 mgt1 strain, stronger effect = higher value
In short: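 Percent growth inhibition was derived by comparing compound-exposed mutant yeast with vehicle-exposed cultures. The strain carries alterations in DNA damage repair.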

[4] = NCI Yeast Anticancer Drug Screen. Data for the cln2 rad14 strain (AID 165);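 further: 0% = growth equal to vehicle treated cultures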; conditions: S. cerevisiae cln2 rad14 strain, stronger effect = higher value
In short: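 Relative to vehicle controls, growth inhibition of compound-treated cln2 rad14 yeast was recorded.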

[5] = NCI Yeast Anticancer Drug Screen. Data for the bub3 strain (AID 167); conditions: S. cerevisiae bub3 mutant strain, stronger effect = higher value
In short: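 Screening used yeast with an engineered genetic alteration affecting cell cycle control. Compound-exposed cultures were compared with vehicle cultures, and reduced growth was taken as inhibition.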

[6] = NCI Yeast Anticancer Drug Screen. Data for the mlh1 rad18 strain (AID 175); conditions: S. cerevisiae mlh1 rad18 strain growth inhibition, stronger effect = higher value
In short: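 Test agents were incubated with a yeast strain of defined genotype (DNA damage repair defect). Inhibition of growth was derived by comparison with vehicle-exposed cultures.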

[7] = at 5.0 µM (retest, dose inferred, filed as 0.5)
[8] = at 50.0 µM (retest, dose inferred, filed as 5.0)

Structure (SMILES) | growth inhibition [1, 7] | growth inhibition [1, 8] | growth inhibition ([1]; at 50.0 µM) | growth inhibition [2, 7] | growth inhibition [2, 8] | growth inhibition ([2]; at 50.0 µM) | growth inhibition [3, 7] | growth inhibition [3, 8] | growth inhibition ([3]; at 50.0 µM) | growth inhibition [4, 7] | growth inhibition [4, 8] | growth inhibition ([4]; at 50.0 µM) | growth inhibition [5, 7] | growth inhibition [5, 8] | growth inhibition ([5]; at 50.0 µM) | growth inhibition [6, 7] | growth inhibition [6, 8] | growth inhibition ([6]; at 50.0 µM)
O=[N+]([O-])C(/C=C(\Cl)[N+](=O)[O-])=C(Nc1ccccc1)Nc1ccccc1 | -23% (inactive) | 98% (active) | 86.8% (active) | -7% (inactive) | 99% (active) | 88.2% (active) | -16% (inactive) | 98% (active) | 86.8% (active) | 1% (inactive) | 98% (active) | 82.8% (active) | -33% (inactive) | 99% (active) | 85.8% (active) | 27% (inactive) | 99% (active) | 80.3% (active)
OC1CCC(O)CC1 (stereo unspecified) | -1% (inactive) | 42% (inactive) | 73.8% (active) and 21.8% (inactive) | -3% (inactive) | 3% (inactive) | 20.2% (inactive) and -13.1% (inactive) | 0% (inactive) | 5% (inactive) | 70.2% (active) and -6.75% (inactive) | 2% (inactive) | -3% (inactive) | 8.65% (inactive) and -1.45% (inactive) | 0% (inactive) | 4% (inactive) | 11% (inactive) and -1.95% (inactive) | 0% (inactive) | 10% (inactive) | 67.3% (inactive) and 22% (inactive)
CC(=O)OC1CC2C(C)(C)C(=O)C=C[C@]2(C)C2CCC3(C)C(=CC(=O)C3c3ccoc3)[C@]12C (stereo partly specified) | -4% (inactive) | 40% (inactive) | 65.4% (inactive) | -8% (inactive) | 38% (inactive) | 65.3% (inactive) | -1% (inactive) | 86% (active) | 87% (active) | 19% (inactive) | 52% (inactive) | 18.7% (inactive) | 7% (inactive) | 58% (inactive) | 56.9% (inactive) | -1% (inactive) | 52% (inactive) | 56.4% (inactive)
CCN1/C(=C/C=C/C=C/c2sc3ccccc3[n+]2CC)Sc2ccccc21 | 97% (active) | 25% (inactive) | 56.1% (inactive) and 66.5% (inactive) | 98% (active) | 28% (inactive) | 64.7% (inactive) and 70.8% (active) | 96% (active) | 11% (inactive) | 79.5% (active) and 58.2% (inactive) | 93% (active) | 28% (inactive) | 67.7% (inactive) and 65.2% (inactive) | 97% (active) | 1% (inactive) | 53.8% (inactive) and 52.5% (inactive) | 96% (active) | 14% (inactive) | 54.5% (inactive) and 43.6% (inactive)
Oc1cc2c(cc1C(c1ccc3c(c1)OCO3)N1CCN(C(c3ccc4c(c3)OCO4)c3cc4c(cc3O)OCO4)CC1)OCO2 (stereo unspecified) | 2% (inactive) | 98% (active) | 81.9% (active) | -1% (inactive) | 99% (active) | 92.8% (active) | 8% (inactive) | 98% (active) | 78.2% (active) | 8% (inactive) | 49% (inactive) | 24.4% (inactive) | 2% (inactive) | -1% (inactive) | 54.2% (inactive) | 3% (inactive) | 94% (active) | 93.2% (active)
O=[N+]([O-])c1cccc2nc3ccccc3c(NCCN(CCO)CCO)c12 | 81% (active) | 94% (active) | 71% (active) | 88% (active) | 98% (active) | 73.4% (active) | 91% (active) | 98% (active) | 52.5% (inactive) | 95% (active) | 99% (active) | 84.8% (active) | 79% (active) | 99% (active) | -17.6% (inactive) | 90% (active) | 96% (active) | 58% (inactive)
O=C(N/C=C/C=C/Sc1ccccc1)OCc1ccccc1 | 6% (inactive) | 97% (active) | 0.05% (inactive) | -6% (inactive) | 98% (active) | 21.8% (inactive) | -20% (inactive) | 98% (active) | 38.6% (inactive) | 23% (inactive) | 97% (active) | -4.35% (inactive) | 5% (inactive) | 99% (active) | 2.2% (inactive) | -8% (inactive) | 98% (active) | 17.6% (inactive)
